From PubChem BioAssay (Tox21)
Inconclusive results are not listed. Where a call stands in place of a potency, no number is given. The source holds several records for some structures; these can differ, active in one and inactive in another. Calls of active or inactive are those of the source. Calls follow the shape of the dose curve; as a rule, active = well fitted inhibition curve with a large enough effect in the repeat runs; inconclusive = weak or mixed curves; inactive = no such curve, though single readings can be large or run the other way.

Each compound was assayed against Cytochrome P450 3A4 (Homo sapiens) (UniProt P08684) (assay: Cytochrome P450 Family 3 Subfamily A Member 4 (CYP3A4) small molecule antagonists: luciferase reporter qHTS assay (AID 1671201; also: nearly all actives have a fitted effect of over 50% in size)). Details: P450-Glo CYP3A4 enzyme, luciferin luminescence, 1 h; series mostly up to 115 µM.
Chain of Cytochrome P450 3A4 (Homo sapiens) (P08684 whole entry, looked up): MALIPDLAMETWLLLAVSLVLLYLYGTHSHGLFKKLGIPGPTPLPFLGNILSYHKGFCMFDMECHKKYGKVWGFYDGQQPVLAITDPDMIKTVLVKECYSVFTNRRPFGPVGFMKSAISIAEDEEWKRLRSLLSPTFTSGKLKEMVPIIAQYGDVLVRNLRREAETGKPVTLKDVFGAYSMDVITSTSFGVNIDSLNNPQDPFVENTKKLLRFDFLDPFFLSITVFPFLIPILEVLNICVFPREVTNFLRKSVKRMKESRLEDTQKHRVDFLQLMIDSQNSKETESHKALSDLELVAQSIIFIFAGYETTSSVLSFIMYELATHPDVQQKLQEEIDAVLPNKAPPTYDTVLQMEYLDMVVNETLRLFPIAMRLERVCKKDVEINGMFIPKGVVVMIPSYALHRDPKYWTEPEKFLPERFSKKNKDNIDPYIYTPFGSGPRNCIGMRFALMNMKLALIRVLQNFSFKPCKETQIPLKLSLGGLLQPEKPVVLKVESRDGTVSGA
Summary of the method: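 Setup: enzyme-substrate mix, compound pin transfer, 10 min RT. Reaction: NADPH regeneration solution, 1 h RT. Readout: detection reagent stops turnover, luminescence measured after 20 min, expressed in relative luminescence units.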
Potency is read from the fitted curve at half-maximal effect.

| SMILES | Potency |
| --- | --- |
| C[C@]12C=CC(=O)C=C1CC[C@@H]1[C@@H]2[C@@H](O)C[C@@]2(C)[C@H]1CC[C@]2(O)C(=O)CO | inactive |
| CCCCCCCCCCCCCCCC(=O)O | inactive |
| Nc1ccc(S(=O)(=O)c2ccc(N)cc2)cc1 | inactive |
| CCOc1ccc(NC(=O)CC(C)O)cc1 (centres undefined) | inactive |
| Cc1cc(=O)n(-c2ccccc2)n1C | inactive |
| CC(O)CO (centres undefined) | 27.2 µM (active) and inactive |
| CC(O)C(=O)O (centres undefined) | inactive |
| CCCNC(=O)NS(=O)(=O)c1ccc(Cl)cc1 | inactive |
| COc1ccc2[nH]cc(CCNC(C)=O)c2c1 | inactive |
| NC(N)=O | inactive |
| NC(=O)c1ccccc1O | inactive |
| CCC1(c2ccccc2)C(=O)NCNC1=O | inactive |
| O=C(O)c1cccc([N+](=O)[O-])c1 | inactive |
| O=C(O)C(=O)O | inactive |
| Nc1ccc(O)c(C(=O)O)c1 | inactive |
| Cc1noc(NS(=O)(=O)c2ccc(N)cc2)c1C | inactive |
| O=C(O)c1[nH]n(-c2ccc(S(=O)(=O)O)cc2)c(=O)c1N=Nc1ccc(S(=O)(=O)O)cc1 | inactive |
| CC(O)CN(CCN(CC(C)O)CC(C)O)CC(C)O (centres undefined) | inactive |
| Cc1ccccc1C(OCCN(C)C)c1ccccc1 (centres undefined) | inactive |
| O=C(O)/C=C\C(=O)O | inactive |
| O=C(O)CCCCCCCC(=O)O | inactive |
| O=C(c1ccccc1)C(O)c1ccccc1 (centres undefined) | inactive |
| CC(=O)NS(=O)(=O)c1ccc(N)cc1 | inactive |
| Cn1c(=O)c2[nH]cnc2n(C)c1=O | inactive |
